# SW480 rereplic: A quantitative high throughput screen for small molecules that induce DNA re-replication in SW480 colon adenocarcinoma cells. SW480 DNA re-replication, Hoechst DNA content imaging, 48 h. Potency, µM (series often up to 46.1 µM), hits mostly activators. hit rate 1.8% among 340,000. AID 624297, 2012; note: nearly all actives have a fitted effect of over 55% in size
#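 First, 250 cells per well were seeded. Next, compound or vehicle (23 nL) was pinned in, plates sat 48 hr at 37 C. Finally Hoechst was added for 40 min before fluorescence scanning.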
# HT1080 IDH1KD tx: qHTS for induction of synthetic lethality in tumor cells producing 2HG: qHTS for the HT-1080-IDH1KD cell line; HT-1080 IDH1 knockdown viability, ATP luminescence, 48 h; Potency, µM (doses to about 46.1 µM), most hits filed as cytotoxic; hit rate 2% among 360,000; AID 686971, 2013
#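 Using the IDH1-knockdown HT-1080 line run in the same batch and compound series as the NT line, viability after 48 h at 37 °C was determined by CellTiter-Glo luminescence and expressed as % activity.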
# MCF10A rereplic: A quantitative high throughput screen for small molecules that induce DNA re-replication in MCF 10a normal breast cells. MCF 10A DNA re-replication, Hoechst nuclear intensity, 48 h. Potency, µM (top dose mostly 46.1 µM), hits mostly activators. hit rate 2.9% among 350,000; note: nearly all actives have a fitted effect of over 50% in size
# HT1080-NT tox: qHTS for induction of synthetic lethality in tumor cells producing 2HG: qHTS for the HT-1080-NT fibrosarcoma cell line | HT-1080-NT fibrosarcoma viability, CellTiter-Glo ATP luminescence, 48 h | Potency, µM (titrated, usually from 46.1 µM), most hits filed as cytotoxic | hit rate 1.6% among 360,000;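 note: NT is the 2HG producing partner of a matched IDH1 knockdown line; nearly all actives have a fitted effect of over 55% in size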
#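 750 cells/well, RPMI + 5% FBS; 2 h settle, compound pin-transfer, 48 h at 37 degrees C. CellTiter-Glo 10 min RT, luminescence. Normalized to DMSO and media-only wells.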
# KB-3-1 tox: qHTS assay for MDR1-selective chemotherapeutics: Primary screen using the parental adenocarcinoma cell KB-3-1. KB-3-1 viability, CellTiter-Glo ATP luminescence, 72 h. Potency, µM (top dose mostly 46.1 µM), hits mostly cytotoxic. hit rate 1.4% among 400,000. AID 1347075, 2019; note: nearly all actives have a fitted effect of over 60% in size
#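 Cells are dispensed, compounds pinned in, plates held at 37 °C for 72 h, then CellTiter-Glo is added and luminescence read after 10 minutes. Cell line: parental KB-3-1 in phenol-red-free DMEM, 10% FBS.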
# KB-V1 cytotox: qHTS assay for MDR1-selective chemotherapeutics: Primary screen using the drug-selected MDR subline cells KB-V1; KB-V1 MDR cells viability, CellTiter-Glo, 72 h; Potency, µM (highest dose often 46.1 µM), usual class: cytotoxic; hit rate 3.4% among 400,000; AID 1347076, 2019; note: nearly all actives have a fitted effect of over 60% in size
#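 Cytotoxicity toward P-gp-expressing KB-V1 cells was determined as loss of CellTiter-Glo luminescence after 72 h at 37 degrees C. Compounds were tested in quantitative HTS format across a concentration range, with curves fitted to normalized data.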
# A number is an active result; 0 = inactive; ? = inconclusive; - = not tested or not shown; ! = a repeat was not active; [ ] = another dose, or the depositor's remark. An excerpt weighted towards active compounds, which were near 7.9% of everything screened. Calls come from the whole dose curve; as a rule, active = well fitted curve in the direction sought with a large enough effect; inconclusive = small, poorly fitted or top-dose-only effect, or another doubt; inactive = no such curve, though single readings can be large; an effect the other way counts as inactive or inconclusive.
SMILES,SW480 rereplic,HT1080 IDH1KD tx,MCF10A rereplic,HT1080-NT tox,KB-3-1 tox,KB-V1 cytotox
Cc1ccc(NC(=O)c2cccc(-n3cnnn3)c2)cc1Cl,0.651µM,0,?,0[9.24 µM],0,0
CN(C)CCNC(=O)c1cccc(-c2cnc3c(NC=O)cc(-c4ccccc4F)cn23)c1,-,?,-,?,0,0
COc1ccc2[nH]c(C)c(CCNC(=S)Nc3cccc(C)c3)c2c1,?,0,0,0,0,0
COc1ccccc1N1CCN(C(=O)c2oc3ccc(F)cc3c2C)CC1,?,0,?,0,?,?
COCCOc1ccc(C(F)(F)F)cc1NC(=O)COC(=O)C12CC3CC(CC(O)(C3)C1)C2,0,0,0,0,-,-
CCC(c1ccc(O)cc1)C(CC)c1ccc(O)cc1 (stereo unspecified),?,?,?,?,0,?
CCCCCCCCN1C(=O)[C@H](CC(=O)NCc2cccc(C(F)(F)F)c2)C[C@@]2(C(=O)OC)CCCCC=C12,-,?,-,?,?,16µM
COc1ccccc1/C=C1\CCC(C2CCCC2)C1=O (stereo unspecified),0,0,18µM,0,0,0
CCOC(=O)/C=C/C(=O)Nc1ccccc1-c1ccccc1NC(=O)/C=C/C(=O)OCC,4.6µM,23µM,5.8µM,?,?,0
CCc1ccc2[nH]c(=O)c(CN(CCN(CC)CC)C(=O)NC3CCCCC3)cc2c1,0,?,?,16.4µM,?,0
COc1ccccc1CCNC(=O)C(=O)NCC(c1ccco1)S(=O)(=O)c1cccs1 (stereo unspecified),-,-,-,-,0,?
COc1ccc(CNCC(O)(c2ccccc2)c2ccc(Cl)cc2)cc1 (stereo unspecified),?,0,0,?,?,13µM
CCCCOc1ccc(Br)cc1CSC(=N)N,?,18µM,?,23µM,23µM,8.2µM
O=C1Nc2ccccc2/C1=N/N=C/c1cccc(O)c1,0,0,0,0,0,0
O=C(NC1CCCCCC1)C1c2ccccc2C(=O)N1Cc1cccnc1 (stereo unspecified),0,0,0,0,0,11.6µM
CCOc1ccc(CCNC(=O)CCNC(=O)c2ccc(Br)cc2)cc1OCC,0,0,0,0,0,0
Cn1c(SCC(=O)Nc2nc(C(C)(C)C)cs2)nnc1C1CC1,0,0,6.5µM,0,0,0
Cc1ccc(C)c(N2CCN(C(=O)c3ccc(CS(=O)(=O)c4ccc(Br)cc4)o3)CC2)c1,-,-,-,-,?,0
O=C(O)/C=C/C(=O)Nc1nc(-c2ccc3ccccc3c2)cs1,0,0,0,0,0,0
O=S(=O)(NCc1ccco1)c1ccc(S(=O)(=O)N2CCCCC2)cc1,0,0,0,0,0,16.4µM
COc1cc(NC(=O)SC2=NCCS2)cc(OC)c1,0,0,0,0,0,0
CC(=O)c1ccc(-n2cc(-c3ccc(C(C)(C)C)cc3)[n+]3c2SCCC3)cc1,0,?,0,?,?,0
Cc1ccc(Oc2cc(C)nc(-c3ccccc3O)n2)cc1,0,0,?,0,0,0
CCOc1cc(/C=C2/C(=N)N3C=CSC3=NC2=O)ccc1OCCCOc1ccccc1C,?,?,3.26µM,?,0,0
Cc1ccc(-c2nnn(CC(=O)N(CC(=O)NC3CCCCC3)c3ccc(F)c(Cl)c3)n2)o1,0[9.22 µM],18.4µM,?,?,?,?
Cc1ccc2c(c1)S/C(=C/c1ccc[n+](CCO)c1)N2C,0,?,0,0,2.6µM,0
CC(C)NC(=O)COC(=O)CNC(=O)C1CCCCC1,-,-,-,-,0,0
COc1ccc(C(NC(=O)C2CCN(CCOc3ccc(Cl)cc3Cl)CC2)c2ccccn2)cc1 (stereo unspecified),-,21µM,-,23µM,0,0
COc1ccc(-c2nnc(SCC(=O)c3[nH]c(C)c(C(C)=O)c3C)o2)cc1,0,0,0,0,0,?

# Compound activity as filed in PubChem.
